Measured values: the supplement of paper PMC10338343
± gives the standard deviation. In all, about 8,200 sequences were measured (“pre-steady-state target cleavage rate”: median about 0.024, highest 2% from about 1.3 on). For the sample, the highest values were picked, then their nearest neighbours and some sequences at random.

System: MIWI (PIWIL1) piRISC loaded with L1MC piRNA (30 nt)
Test: pre-steady-state target cleavage rate (min^-1); MIWI and MILI are mouse PIWI proteins and EfPiwi is from a freshwater sponge; tags in brackets are library labels; higher = faster piRNA-guided slicing of the target
Conditions: guide: L1MC piRNA 5'p-UAACUAAAUACUAUGCAAGCUGUAGGUCCU
Description: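 Cleave-'n-Seq: a library of target RNAs (target site embedded in constant flanks, ACAGCATTCCGCGTTAGTGATATCCG... 5' flank; DNA-blocked outside the site) at 0.1 nM was incubated with 1 nM active mouse MILI or MIWI piRISC (synthetic 5'-monophosphorylated piRNA guide) with or without 500 nM mouse GTSF1 at 33 °C for 1 min to 16 h. Uncleaved targets were sequenced and normalised to non-target controls, and the pooled three trials were fitted to a burst-and-steady-state model to give the pre-steady-state cleavage rate (min^-1; k3 is constrained to at most 1e-4). Sequence is the target site only; target names encode pairing extent (gX:gY) and contiguous / 1-mismatch / 2-mismatch / bulge geometry. Fits with R² ≤ 0 are excluded.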

[1] = auxiliary factor: 500 nM mouse GTSF1
[2] = auxiliary factor: none (no GTSF1)

Sequence | pre-steady-state target cleavage rate [1] | pre-steady-state target cleavage rate [2]
UCCUGGAACAGCUACCAUAGUAUUUAGUAA | 0.0979 ± 0.017 | –
UCCUGGAUGAGCUUGCAUAGUAUUAAGUAA | 0.197 ± 0.036 | 0.0178 ± 0.0055
AGGAUCUACAGCUUGCAUAGUAUUUAGUUA | 1.7 ± 0.059 | 0.105 ± 0.017
UCCUCCUACAGCUUGCAUAGCUAUUUAGUUA | 0.0221 ± 0.01 | –
UCCUGGAACAGCUUGGAUAGUAAUUAGUUA | 0.565 ± 0.055 | 0.0197 ± 0.0059
UGGACCAACAGCUUGGAUAGUAUUUAGUUA | 1.49 ± 0.054 | 0.0691 ± 0.011
UGGACCUACAGCAUCCAUAGUAUUUAGUUA | 0.102 ± 0.017 | 0.00273 ± 0.002
UCGAGCUACAGCUUGCAUAGUAUUUUGUUA | 1.06 ± 0.06 | 0.0528 ± 0.0088
UCGACCUACAGCUUGCAUGGUAUUUAGUUA | 1.73 ± 0.084 | 0.0512 ± 0.011
UCCUGGUAUAGCUUGCAUAGUAUUUAGUUA | 1.02 ± 0.043 | 0.0597 ± 0.012
UCCUGGUUGAGCUUGCAUAGUAUUUAGAAA | 0.135 ± 0.024 | 0.00555 ± 0.0033
UCCUGCUACGAGCUUGCAUAGUAUUUAGUUA | 0.717 ± 0.073 | 0.0315 ± 0.0066
UCCUCCUACAGCAUGCAUAGUAUAUAGUUA | 0.786 ± 0.042 | 0.00795 ± 0.0022
UCGACCUACAGCUUGCAUAGUAUUAACAAA | 0.401 ± 0.044 | –
AGGAGCUACAGCUUGCUUAGUAUUUAGUUA | 1.3 ± 0.061 | 0.0523 ± 0.011
UCGACCUACUGCUUGCAUAGUAUUUAGUAA | 0.797 ± 0.036 | 0.0434 ± 0.0074
ACGACCUACAGCUUGCAUAGUAUUUAGUAA | 1.11 ± 0.042 | 0.0771 ± 0.016
AGGACCAACAGCUUGCAUAGUAUUUAGAAA | 0.624 ± 0.071 | 0.033 ± 0.012
UCCUCCUACAGCUUGGAUAGUAUUUAGUAA | 0.707 ± 0.045 | 0.0186 ± 0.0033
AGCACCUACAGCUUGCUUAGUAUUUAGUUA | 0.978 ± 0.079 | 0.0389 ± 0.0089
UCCUCCAACAGCUUGCAUAGUAUUUACUUA | 0.267 ± 0.026 | 0.0243 ± 0.0038

Sequence | pre-steady-state target cleavage rate [1] | pre-steady-state target cleavage rate [2]
UCCUGGUACAGCUUGCAUAGUAGUUAGUUA | 0.433 ± 0.051 | 0.0224 ± 0.0045
UCCUGGAACAGCUUGCAUAGUAAUUACAAA | 0.129 ± 0.038 | –
AGGAGGUACAGCUUGCAUAGUAUUUAGAAA | 0.324 ± 0.044 | 0.0123 ± 0.0037
UCCUGGAUGUCGUUAGCAUAGUAUUUAGUUA | 0.0102 ± 0.0036 | –
UCCUGGAUCAGCUUGCUAUAGUAUUUAGUUA | 0.00584 ± 0.0043 | –
AGGACCUACAGCUUGCAUAGUAUUAUCUAA | 0.404 ± 0.066 | –
UCCACCUACAGCUUCGCAUAGUAUUUAGUUA | 0.911 ± 0.056 | 0.0118 ± 0.0027
UCCAGGUACAGCUUGCAUAGUAUUUAGUUA | 1.09 ± 0.04 | 0.0764 ± 0.011
UCCUGCUACAGCGUGCAUAGUAUUUAGUUA | 1.27 ± 0.074 | 0.0183 ± 0.005
AGGAGCUACAGCUAGCAUAGUAUUUAGUUA | 1.28 ± 0.076 | 0.0359 ± 0.0079
UCCUGGAUGUGCUUGCAUAGUAAUUUGUUA | 0.0171 ± 0.0079 | 0.00536 ± 0.0029
UCGACCUAUCAGCUUGCAUAGUAUUUAGUUA | 1.61 ± 0.06 | 0.0851 ± 0.018
UCGCCCUACAGCUUGCAUAGUAUUUAGUUA | 1.32 ± 0.055 | 0.0692 ± 0.011
UCGACCUACAGCUUGCUUAGUAUUUUCAAA | 0.329 ± 0.048 | –
AGGACCUACAGCUUGCUUAGUAUUUAGUUA | 1.43 ± 0.071 | 0.066 ± 0.015
UCCUGGUACACCUUGCAUAGUAUUUAGUAA | 0.334 ± 0.078 | 0.0104 ± 0.0044
UCCUGGAUGUCGAACGUAUGUAUUUUAGUUA | < 0.0001 | –
UGGACCUACAACUUGCAUAGUAUUUAGUUA | 1.5 ± 0.062 | 0.08 ± 0.013
UGGACGCUACAGCUUGCAUAGUAUUUAGUUA | 1.15 ± 0.076 | 0.0759 ± 0.013
UCCACCUACAGCUUGCAUAGUAUAUACAAA | 0.413 ± 0.089 | –
